Assay results reported in the antibiotic and cytotoxicity screens of Wong et al. (2023).
About 500 (1.3%) of roughly 39,000 compounds were called active. The entries come from a sample that favours actives as a whole.

What follows are compounds tested on S. aureus RN4220 (assay: growth inhibition call (relative growth <= 0.2)). Conditions: 50 µM.

Growth inhibition call, active:
COC1C(O)CC(=O)OC(C)CC=CC=CC(OC2CCC(N(C)C)C(C)O2)C(C)CC(CC=O)C1OC1OC(C)C(OC2CC(C)(O)C(O)C(C)O2)C(N(C)C)C1O (configuration not stated)
COC12C(COC(N)=O)C3=C(C(=O)C(C)=C(N)C3=O)N1CC1NC12 (configuration not stated)
CNC1C(OC2C(OC3C(O)C(O)C(NC(=N)N)C(O)C3NC(=N)N)OC(C)C2(O)C=O)OC(CO)C(O)C1O.O=S(=O)(O)O (configuration not stated) [STREPTOMYCIN SULFATE [5mM; 10% aq DMSO + 5mM ethanolamine]]
CCCCc1nn(-c2ccccc2C(F)(F)F)c(=O)n1Cc1ccc(-c2ccccc2S(=O)(=O)NC(=O)c2sccc2C)cc1
Cc1cc(C(C)(C)CC(C)(C)C)ccc1OCCOCC[N+](C)(C)Cc1ccccc1.[Cl-]
CC[C@@H]1OC(=O)[C@H](C)[C@@H](O[C@H]2C[C@@](C)(OC)[C@@H](O)[C@H](C)O2)[C@H](C)[C@@H](O[C@@H]2O[C@H](C)C[C@H](N(C)C)[C@H]2O)[C@](C)(O)C[C@@H](C)/C(=N\OCOCCOC)[C@H](C)[C@@H](O)[C@]1(C)O
C=CC1=C(C(=O)O)N2C(=O)C(NC(=O)C(=NO)c3csc(N)n3)C2SC1 (configuration not stated)
CCCCCCc1ccc(O)cc1O [listing 1 of 2 here]
CCCCCCc1ccc(O)cc1O [listing 2 of 2 here]
CC(C)Oc1cccc(CC(=O)N2CCC[C@](CC[N+]34CCC(c5ccccc5)(CC3)CC4)(c3ccc(Cl)c(Cl)c3)C2)c1
CCC[C@@H]1C[C@@H](C(=O)N[C@@H]([C@H]2O[C@H](SC)[C@H](O)[C@@H](O)[C@H]2O)[C@@H](C)O)N(C)C1
COC1(NC(=O)Cc2cccs2)C(=O)N2C(C(=O)[O-])=C(COC(N)=O)CSC21.[Na+] (configuration not stated)
CCCN1C[C@H](C)[C@@H](O)[C@](C)(O)[C@@H](CC)OC(=O)[C@H](C)[C@@H](O[C@H]2C[C@@](C)(OC)[C@@H](O)[C@H](C)O2)[C@H](C)[C@@H](O[C@@H]2O[C@H](C)C[C@H](N(C)C)[C@H]2O)[C@](C)(O)C[C@H]1C

Growth inhibition call, inactive:
CCn1c(Cl)nc2c1c(=O)n(C)c(=O)n2C
CO[C@@H]1CN(C)C(=O)c2ccc(NC(=O)C3CC3)cc2OC[C@H](C)N(C(=O)CN2CCOCC2)C[C@H]1C
Cc1cc(C(=O)Nc2cccc3c2O[C@H](CN(C)C(=O)Nc2ccc4c(c2)OCO4)[C@H](C)CN([C@H](C)CO)C3=O)n(C)n1
C[C@H](CO)N1C[C@H](C)[C@H](CN(C)Cc2ccc(Cl)c(Cl)c2)Oc2ccc(NC(=O)Nc3ccccc3)cc2CC1=O
C[C@H](CO)N1C[C@H](C)[C@@H](CN(C)C(=O)Cc2ccncc2)Oc2ncc(C#Cc3ccccc3F)cc2C1=O
C(=N\n1cnnc1)/c1ccco1
O=C(O)c1ccc2ccccc2c1
CNC[C@@H]1Oc2cc(C#CCN(C)C)ccc2S(=O)(=O)N([C@@H](C)CO)C[C@@H]1C
COCC(=O)N1C[C@@H](C)[C@@H](OC)CN(C)C(=O)c2cc(NC(=O)Nc3cccc(F)c3)ccc2OC[C@H]1C
C[C@@H]1CN([C@H](C)CO)C(=O)CCCn2cc(nn2)CO[C@H]1CN(C)S(C)(=O)=O
O=C(C[C@@H]1CC[C@H]2NC[C@@H](O)COC[C@@H]2O1)NCCN1CCCC1
COc1ccc(NC(=O)N(C)C[C@@H]2OCCCC[C@H](C)Oc3ccc(NS(=O)(=O)c4ccc(Cl)cc4)cc3C(=O)N([C@H](C)CO)C[C@H]2C)cc1
Cc1ccc(S(=O)(=O)N(C)C[C@@H]2OCCCC[C@@H](C)Oc3ccc(NS(C)(=O)=O)cc3C(=O)N([C@H](C)CO)C[C@@H]2C)cc1
CC(C)NC(=O)NCC[C@H]1CC[C@H](NC(=O)CN(C)C)[C@@H](CO)O1
CC1(C)[C@@H](OC(=O)CCC(=O)O)CC[C@]2(C)[C@H]3C(=O)C=C4[C@@H]5C[C@@](C)(C(=O)O)CC[C@]5(C)CC[C@@]4(C)[C@]3(C)CC[C@@H]12
O=c1[nH]c(=O)c2cc(Br)ccc2[nH]1
C[C@@H]1CN([C@H](C)CO)S(=O)(=O)c2ccc(C#CC3(O)CCCC3)cc2O[C@H]1CN(C)C(=O)Cc1cccnc1
CC1CCc2c(N3CCC(O)CC3)c(F)cc3c(=O)c(C(=O)O)cn1c23 (configuration not stated)
CC(=O)Oc1cc(-c2coc3cc(OC(C)=O)c(OC(C)=O)c(OC(C)=O)c3c2=O)cc(OC(C)=O)c1OC(C)=O
C[C@@H]1CN([C@H](C)CO)C(=O)c2cccc(NC(=O)Nc3ccc(C(F)(F)F)cc3)c2O[C@H]1CN(C)CC1CCCCC1
O=C(CCCCCCC(=O)Nc1ccccc1)NO
C[C@@H]1CN([C@@H](C)CO)C(=O)CCCn2cc(nn2)CO[C@@H]1CN(C)Cc1ccc(C(=O)Nc2ccccc2N)cc1
C[C@H](CO)N1C[C@H](C)[C@@H](CN(C)C(=O)Nc2ccc(C(F)(F)F)cc2)Oc2c(NS(C)(=O)=O)cccc2C1=O
COc1ccccc1CNC(=O)C[C@@H]1CC[C@H]2[C@@H](COC[C@H](O)CN2C(=O)Nc2ccc(Cl)cc2)O1
O=C(OCc1ccccc1)c1cccnc1
CCCCc1ccc(CC(=O)O)cc1
CCC(=O)OC1C(OC2C(C)C(OC3CC(C)(OC)C(O)C(C)O3)C(C)C(=O)OC(CC)C(C)(O)C(O)C(C)C(=O)C(C)CC2(C)O)OC(C)CC1N(C)C.CCCCCCCCCCCCOS(=O)(=O)O (configuration not stated)
CN[C@@H]1[C@H](O[C@H]2[C@H](O[C@H]3[C@H](O)[C@@H](O)[C@H](NC(=N)N)[C@@H](O)[C@@H]3NC(=N)N)O[C@@H](C)[C@]2(O)C=O)O[C@@H](CO)[C@H](O)[C@H]1O
CO[C@@H]1CN(C)C(=O)c2ccc(NC(=O)c3ccc(F)cc3)cc2OC[C@@H](C)N(C(=O)CN(C)C)C[C@@H]1C
CNc1ncnc2c1ncn2[C@@H]1O[C@H](CO)[C@@H](O)[C@H]1O
CN(C)CC(=O)N[C@H]1C=C[C@H](CC(=O)O)O[C@H]1CO
COc1ccc(CN(C)C[C@H]2OCCCC[C@@H](C)Oc3ccc(NC(=O)Nc4ccccc4)cc3C(=O)N([C@@H](C)CO)C[C@@H]2C)cc1
Cc1c[nH]c2ccccc12
COc1ccc(CN(C)C[C@H]2OCCCC[C@@H](C)Oc3ccc(NC(=O)Nc4ccc5c(c4)OCO5)cc3C(=O)N([C@H](C)CO)C[C@H]2C)cc1
C[C@@H]1CN([C@@H](C)CO)C(=O)c2cc(NS(=O)(=O)c3cn(C)cn3)ccc2O[C@@H](C)CCCCO[C@@H]1CN(C)S(=O)(=O)c1cccs1
C[C@@H]1CN([C@@H](C)CO)C(=O)c2cc(NC(=O)Nc3ccc(C(F)(F)F)cc3)ccc2O[C@@H](C)CCCCO[C@@H]1CN(C)S(=O)(=O)c1cn(C)cn1
CCCN(C)C[C@H]1OCCCC[C@@H](C)Oc2ccc(NC(=O)Nc3ccc(F)cc3)cc2C(=O)N([C@H](C)CO)C[C@@H]1C
C[C@@H]1CCCCO[C@H](CN(C)C(=O)NC2CCCCC2)[C@H](C)CN([C@@H](C)CO)C(=O)c2cc(NC(=O)Nc3ccc4c(c3)OCO4)ccc2O1
CN(C)c1cc[n+](C(=O)N2CCOCC2)cc1
Cn1cc(S(=O)(=O)N2CCN(c3ccc(F)cc3)CC2)c(=O)n(C)c1=O
C[C@H](CO)N1C[C@H](C)[C@@H](CN(C)S(=O)(=O)c2cn(C)cn2)Oc2ccc(NC(=O)NC3CCCCC3)cc2CC1=O
Cc1cc(C)n([C@@H](CC(=O)O)C(=O)O)n1
COc1ccc(S(=O)(=O)Nc2ccc3c(c2)C(=O)N([C@H](C)CO)C[C@@H](C)[C@H](CN(C)Cc2ccc(Cl)c(Cl)c2)OCCCC[C@H](C)O3)cc1
C[C@H]1CN([C@@H](C)CO)C(=O)c2cccc(NS(=O)(=O)c3cn(C)cn3)c2O[C@H]1CN(C)S(=O)(=O)c1cn(C)cn1
C[C@H](CO)N1C[C@H](C)[C@@H](CN(C)Cc2ccc(-c3ccccc3)cc2)Oc2c(NC(=O)Nc3ccc(C(F)(F)F)cc3)cccc2C1=O
O=C1c2ccccc2C(=O)c2c(NCCNCCO)ccc(NCCNCCO)c21
Cc1noc(C)c1NC(=O)N(C)C[C@@H]1Oc2ccc(NC(=O)C3CC3)cc2CC(=O)N([C@H](C)CO)C[C@H]1C
CO[C@H]1CN(C)C(=O)c2ccc(NS(C)(=O)=O)cc2OC[C@H](C)N(C(=O)c2ccc3c(c2)OCO3)C[C@@H]1C
C[C@H]1CN([C@@H](C)CO)C(=O)c2cc(NC(=O)Cn3cnnn3)ccc2O[C@H]1CN(C)Cc1ccc(C(=O)Nc2ccccc2N)cc1
COc1ccccc1NC(=O)C1=C(C)N=C(SCC(=O)Nc2ccccc2[N+](=O)[O-])C(C#N)[C@@H]1c1ccccc1F (some centres not stated)
C[C@@H]1CN([C@H](C)CO)C(=O)Cc2cc(NS(=O)(=O)c3ccc(Cl)cc3)ccc2O[C@@H]1CN(C)S(C)(=O)=O
Cc1ccc(S(=O)(=O)Nc2ccc3c(c2)CC(=O)N([C@@H](C)CO)C[C@H](C)[C@H](CN(C)S(=O)(=O)c2c(C)noc2C)O3)cc1
C[C@H](CO)N1C[C@H](C)[C@H](CN(C)S(C)(=O)=O)Oc2ncc(C#CCN(C)C)cc2C1=O
O=C(C[C@H]1CC[C@@H]2[C@H](COC[C@@H](O)CN2Cc2cc(F)ccc2F)O1)N[C@@H]1CCN(Cc2ccccc2)C1
